# Experimental data: the supplement of paper PMC9950053
# Structures can show the parent of a compound that is named as a salt.
# Tested on: Danio rerio larvae (5 dpf)
# Assay: excitability (activity period 17 minus period 16, 1-s interval sound) minus DMSO control (percentage points); higher = more acoustic excitability than DMSO larvae
# Conditions: 10 µM; exposure time: 3 h pre-incubation + 3 h imaging
# Description: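 Wild-type 5 dpf zebrafish larvae (n=48 per drug, 96-well plates, 28.5 °C) were exposed to Tocris FDA-approved library compounds at 10 µM (0.1% DMSO) for 3 h before and 3 h during imaging. Images were taken every 6 s during visual (moving coloured lines) and acoustic stimuli, and larvae were tracked with the DeepLabCut-based Z-LaP Tracker. Each behavioural measure is the treated-group mean minus the DMSO vehicle control mean (n=844), in percentage points. This mapping covers compounds with 4-character plate codes.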
row,Structure (SMILES),excitability
1,CC(C)C[C@H]1C(=O)N2CCC[C@H]2[C@]2(O)O[C@](NC(=O)[C@@H]3C=C4c5cccc6[nH]c(Br)c(c56)C[C@H]4N(C)C3)(C(C)C)C(=O)N12 [Bromocriptine mesylate],18.2
2,CC(O)(CS(=O)(=O)c1ccc(F)cc1)C(=O)Nc1ccc(C#N)c(C(F)(F)F)c1 (stereo unspecified) [Bicalutamide],3.42
3,CC[C@@H](C(N)=O)N1CCCC1=O [Levetiracetam],1.58
4,COc1cc2c(cc1OC)C1CC(=O)C(CC(C)C)CN1CC2 (stereo unspecified) [Tetrabenazine],22.4
5,N[C@@H]1C[C@H]1c1ccccc1 [Tranylcypromine hydrochloride],3.55
6,Cc1cccc([C@H](C)c2c[nH]cn2)c1C [Dexmedetomidine hydrochloride],5.7
7,CN1C[C@H](C(=O)N[C@]2(C)O[C@@]3(O)[C@@H]4CCCN4C(=O)[C@H](Cc4ccccc4)N3C2=O)C[C@@H]2c3cccc4[nH]cc(c34)C[C@H]21 [Dihydroergotamine mesylate],0.33
8,O=c1[nH]c2ccccc2n1C1CCN(CCCC(c2ccc(F)cc2)c2ccc(F)cc2)CC1 [Pimozide],-0.377
9,C=C1C[C@@H]2[C@H](CC[C@]3(C)C(=O)CC[C@@H]23)[C@@]2(C)C=CC(=O)C=C12 [Exemestane],11.9
10,CCN(C)C(=O)Oc1cccc([C@H](C)N(C)C)c1 [Rivastigmine tartrate],3.52
11,C=CCN1C[C@H](C(=O)N(CCCN(C)C)C(=O)NCC)C[C@@H]2c3cccc4[nH]cc(c34)C[C@H]21 [Cabergoline],12.4
